The panel holds about 79,000 compounds, 15% with a hit somewhere; the sample as a whole holds those more often. Values without a mark were called inactive. Activity calls are given as the source filed them. Rule as the data show it: active = growth inhibition above about 70%; inactive = the rest.
What was measured:
[1] = NCI Yeast Anticancer Drug Screen. Data for the rad50 strain (AID 155);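 also: 0% = growth of vehicle-only cultures of the same strain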; details: S. cerevisiae rad50 strain growth inhibition, hits give high values
Procedure, shortened: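 A DNA repair-deficient yeast mutant serves as the test organism; compound-induced growth inhibition is calculated against vehicle-treated cells.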

[2] = NCI Yeast Anticancer Drug Screen. Data for the mec2-1 strain (AID 157); details: S. cerevisiae mec2-1 strain, hits give high values
Procedure, shortened: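 Readout is yeast growth inhibition, normalised to vehicle-treated controls, in the mec2-1 strain exposed to compound.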

[3] = NCI Yeast Anticancer Drug Screen. Data for the sgs1 mgt1 strain (AID 161);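 also: 0% = growth of cultures given vehicle only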; details: S. cerevisiae sgs1 mgt1 strain, hits give high values
Procedure, shortened: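 Yeast cells carrying a defined DNA-repair defect were exposed to test compounds. Growth inhibition was measured relative to vehicle-treated controls.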

[4] = NCI Yeast Anticancer Drug Screen. Data for the cln2 rad14 strain (AID 165);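 also: 0% = growth equal to vehicle treated cultures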; details: S. cerevisiae cln2 rad14 strain, hits give high values
Procedure, shortened: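 Relative to vehicle controls, growth inhibition of compound-treated cln2 rad14 yeast was recorded.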

[5] = NCI Yeast Anticancer Drug Screen. Data for the bub3 strain (AID 167); details: S. cerevisiae bub3 mutant strain, hits give high values
Procedure, shortened: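 Inhibition values come from growth of compound-treated mutant yeast normalised to vehicle-treated controls.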

[6] = NCI Yeast Anticancer Drug Screen. Data for the mlh1 rad18 strain (AID 175); details: S. cerevisiae mlh1 rad18 strain growth inhibition, hits give high values
Procedure, shortened: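 Test agents were incubated with a yeast strain of defined genotype (DNA damage repair defect). Inhibition of growth was derived by comparison with vehicle-exposed cultures.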

[7] = at 5.0 µM (retest, dose inferred, filed as 0.5)
[8] = at 50.0 µM (retest, dose inferred, filed as 5.0)

Compound | growth inhibition [1, 7] [%] | growth inhibition [1, 8] | growth inhibition ([1]; at 50.0 µM) | growth inhibition [2, 7] [%] | growth inhibition [2, 8] | growth inhibition ([2]; at 50.0 µM) | growth inhibition [3, 7] [%] | growth inhibition [3, 8] | growth inhibition ([3]; at 50.0 µM) | growth inhibition [4, 7] [%] | growth inhibition [4, 8] | growth inhibition ([4]; at 50.0 µM) | growth inhibition [5, 7] [%] | growth inhibition [5, 8] | growth inhibition ([5]; at 50.0 µM) | growth inhibition [6, 7] [%] | growth inhibition [6, 8] | growth inhibition ([6]; at 50.0 µM)
CN(C)CCCNc1cc(/C=C/c2ccc([N+](=O)[O-])cc2)nc2ccccc12 | -6 | 70% (active) | 80.8% (active) | -3 | 38% | 68.5% | -2 | 60% | 86.3% (active) | -4 | 64% | 39.1% | -6 | 45% | 60.9% | -3 | 56% | 91.1% (active)
C/C(=N/NC(N)=O)C1CC(CCC2([N+](=O)[O-])CCC(C)(O)C(/C(C)=N\NC(N)=O)C2)([N+](=O)[O-])CCC1(C)O (stereo not given) | 5 | -5% | 10.6% | 4 | 0% | 14.1% | 3 | -1% | -6.4% | 5 | -7% | 9.6% | 7 | -3% | 96.7% (active) | 1 | 3% | 2.1%
O=C1CC2(CCCC2)C(=O)N1c1ccc(N2C(=O)CC3(CCCC3)C2=O)cc1 | 3 | -10% | -11.8% | -3 | -12% | 6.95% | -1 | -7% | -22.4% | -5 | -7% | 44.1% | 0 | -4% | -0.9% | 1 | -5% | -11.7%
Cc1cc(Cc2ccccc2)ccc1O | 0 | 66% | 51.2% | -6 | 39% | 96.4% (active) | -1 | 50% | 55.8% | -5 | 15% | 57.5% | -11 | 47% | 81% (active) | 8 | 60% | 41%
Cc1[nH]c2c(C)c3c([nH]c4ccc(Cl)cc43)c(C)c2c(=O)c1C | -8 | 12% | 61.1% | -24 | 0% | 14.2% | -14 | 3% | 23.9% | -17 | 6% | 13.7% | -10 | -3% | 8.65% | -19 | -2% | 39.1%
CC(=O)OCCSCCOC(C)=O | 20 | 90% (active) | 76.4% (active) | -1 | 84% (active) | 29.4% | 6 | 88% (active) | 81% (active) | 7 | 23% | 12.2% | 7 | 88% (active) | 39% | 7 | 90% (active) | 78.3% (active)
O=C1C(CN2CCCC2)C(O)=C(c2ccccc2)N1c1ccccc1 (stereo not given) | 5 | 4% | 52.2% | 1 | 9% | 14.8% | 1 | 2% | 75.5% (active) | -3 | 1% | 18.6% | -6 | 1% | 30.1% | 0 | 1% | 43.1%
O=C(O)CCCc1ccc2ccccc2c1 | -5 | 0% | 17.4% | 11 | -1% | -27.1% | 10 | 6% | 11.9% | 14 | -71% | 40% | 13 | 0% | 5.65% | -1 | 9% | 12%
COc1ccc(-c2[nH]c(-c3ccc(OC)cc3)c(-c3ccccn3)c2-c2ccccn2)cc1 | -4 | 16% | 80.7% (active) | -16 | 18% | 91.7% (active) | 0 | 25% | 95.4% (active) | 7 | 27% | 69.5% | 4 | -7% | 83.5% (active) | -19 | 11% | 94.7% (active)
C=C1CCC[C@@H]2[C@@](C)(CC3=CC(=O)C=CC3=O)C(C)CC[C@]12C (stereo not given in full) | 39 | 96% (active) | 98.5% (active) | 43 | 96% (active) | 88.7% (active) | 54 | 97% (active) | 98.7% (active) | 7 | 93% (active) | 95.2% (active) | 27 | 96% (active) | 98.6% (active) | 55 | 95% (active) | 98.5% (active)

Reference: PubChem BioAssay (NCI)
